Among the data in PubChem BioAssay AID624331 (National Center for Advancing Translational Sciences (NCATS), 2012) are Potency values, retold here.

Records with an inconclusive call do not appear. Where a call stands in place of a potency, no number is given. Activity calls are given as the source filed them. Calls follow the shape of the dose curve; as a rule, active = well fitted activation curve with a large enough effect; inconclusive = small, poorly fitted or top-dose-only effect; inactive = no such curve, though single readings can be large or run the other way.
Potency is read from the fitted curve at half-maximal effect.

This test is described as follows: qHTS assay for re-activators of p53 using a Luc reporter: Hit Validation with no p53 Expressed. Conditions: p53-null cells, luciferase reporter counter-screen; series mostly up to 46.1 µM. An outline of the steps:
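Without p53 expression, cells (1000/well, Opti-MEM + 10% FBS) were exposed 24 h at 37 deg C to compounds in a 1:5 series from 10 mM stock (top 46.1 µM in well). Luminescent signal read 10 min after Amplite addition; actives flag unspecific activation.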
In the case of `O=C(/C=C/c1ccccc1)NC1CCSC1=O` (stereo not given), the Potency is 16.4 µM (active).

Consider `COc1ccc(/C=N/Nc2nncc3ccccc23)cc1`, for which the Potency entry is “inactive”. The result for `COc1ccc(CC(=O)Nc2ccc(C(=O)Nc3ccccc3C(=O)O)cc2)cc1OC` reads “inactive”. The entry for `COc1ccc(C(=O)N=c2nc3ccccn3s2)cc1` is “inactive”; for `Cc1nc(NC(=O)c2csc3ccccc23)sc1C` it is “inactive”.

Regarding `Cc1ccc(S(=O)(=O)NCC(=O)NCC(=O)N2CCC(C)CC2)cc1`, the Potency result was “inactive”. In the case of `CCCCOC(=O)Nc1ccc(N2CCCCC2)cc1`, the Potency result was “inactive”.

As for `CC(C)[C@H](NC(=O)c1ccc(Cl)cc1Cl)C(=O)NNc1cccc(C(=O)O)c1`, the Potency result was “inactive”. The entry for `COc1ccc2oc(C(=O)Nc3nnc(C)s3)c(C)c2c1` is “inactive”. As for `CN(/N=C/c1ccc2c(c1)OCO2)c1ccccc1`, the Potency result was “inactive”. The result for `CCN1CCN(Cc2ccc(NC(=O)Nc3ccccc3)cc2)CC1` reads “inactive”; that for `N#Cc1ccccc1NC(=O)c1cccc(COc2ccc(Cl)cc2Cl)c1`, 0.116 µM (active).

Regarding `COC(=O)c1ccc(/C=C/c2ccc3cccc(OC(C)=O)c3n2)cc1`, the Potency entry is “inactive”. The result for `O=C(NC(=S)Nc1ccccc1Br)C1CCCCC1` reads “inactive”; that for `CC1Cc2ccccc2N1C(=O)COC(=O)C1(c2ccccc2F)CCCC1` (stereo not given), “inactive”. Take `Cc1ccc2cc(C#N)c(NCc3ccco3)nc2c1`: the Potency entry is “inactive”. `COc1ccc(C(c2nnnn2CCc2ccccc2)N2CCN(C3CCCC3)CC2)cc1` (stereo not given): the Potency entry is “inactive”. The entry for `O=C(Nc1ccccc1N1CCCCC1)c1ccc([N+](=O)[O-])o1` is “inactive”; for `Cc1ccc2nc(-c3ccc(NC(=O)CCN4C(=O)c5ccccc5C4=O)cc3)sc2c1` it is “inactive”.

Consider `O=c1c2ccccc2oc2nc(-c3ccco3)n(-c3ccccc3)c(=O)c12`, for which the Potency entry was “inactive”.

For `Cc1cccc(N2CCN(S(=O)(=O)c3ccc4c(c3)CCC(=O)N4)CC2C)c1` (stereo not given), the Potency result was “inactive”. With `O=C(COC(=O)c1ccc(F)cc1)NC1CC1`, the Potency result was “inactive”. For the compound `O=C(/C(=N/N=C/c1ccc(O)c(O)c1)c1ccccc1)c1ccccc1`, the Potency result was “inactive”. Consider `CSCCC(NC(=O)c1ccc(Cl)cc1Cl)C(=O)N1CC(C)OC(C)C1` (stereo not given), for which the Potency entry is “inactive”. `CNc1nnc(SCC(=O)c2cc(C)n(C3CC3)c2C)s1`: the Potency result was “inactive”. For the compound `CC(C)(C)CC(=O)O/N=C(\N)c1ccccn1`, the Potency was 0.164 µM (active). The entry for `OCc1cc(Br)ccc1OCc1nc2ccccc2s1` is “inactive”; for `CC(C)(C)c1ccc(/C=N/Nc2ccc(C(=O)O)cc2)cc1` it is “inactive”.

With `Cc1sc2nc(CSC(C)C(=O)Nc3ccccn3)[nH]c(=O)c2c1C` (stereo not given), the Potency result is “inactive”.

As for `COc1ccc(CCC(C)NCC(C)c2ccccc2)cc1` (stereo not given), the Potency entry was “inactive”. The result for `Cc1c(/C(O)=C2/C(=O)C(=O)N(Cc3cccnc3)C2c2cccs2)cnn1-c1ccccc1` (stereo not given) reads “inactive”. With `Cc1csc(NC(=O)/C=C/c2ccco2)n1`, the Potency result was “inactive”. As to `O=C(CCc1nc(-c2ccccc2)no1)N1CCCC1`, the Potency entry is “inactive”. The result for `C=C[C@@H]1c2cc(C)ccc2N(S(=O)(=O)c2ccc(C)cc2)[C@H](c2ccccc2C(F)(F)F)C1(C#N)C#N` reads “inactive”.

Consider `O=c1oc(CCO)cc2ccc(C#Cc3ccsc3)cc12`, for which the Potency result was “inactive”. `Fc1ccccc1/C=C/c1ccc2ccccc2n1`: the Potency entry was “inactive”. For the compound `Cc1occc1C(=O)NNC(=S)Nc1ccccc1C(F)(F)F`, the Potency entry was “inactive”. The result for `Cc1cccc(NC(=O)c2oc3c(c2C)C(=O)CC(C)(C)C3)n1` reads “inactive”; that for `N#C/C(Cn1c[n+](NC(=O)Nc2ccccc2)cn1)=N/O`, “inactive”.

For `Cc1ccc(C)c(C(=O)COC(=O)c2n[nH]c3ccccc23)c1`, the Potency result was “inactive”.
